Reference: PubChem BioAssay AID1159580 (chemical genetic matrix, 2015)
Values joined by “and” are separate entries in the source; they are usually repeats but may differ in a detail not shown here. Identical values can stand only once. About 2,000 (36%) of roughly 5,500 compounds were called active. Another 18% or so got no clear call; they are omitted. Rule as the data show it: active = normalized growth mostly below about 0.91 (no sharp cut-off); inconclusive = no clear call, values can overlap the other calls; inactive = mostly above about 0.92. This is one part of the list.

Test: chemical genetic growth profiling, strain panel (AID 1159580);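 also: tested at 20 µM; growth read once vehicle control cultures reached saturation at 30 °C; 1 = growth at the plate median or of vehicle wells; lower values mean less growth of the strain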
Settings: S. cerevisiae deletion strains, growth OD

Measured: normalized growth

CC1(C)C(=O)[C@@H]2O[C@@H]2[C@@]2(C)C1C[C@@H](O)[C@]1(C)C2CC[C@@]2(C)[C@H](c3ccoc3)OC(=O)C3OC321 (stereo partly specified)
inactive: locus YAL021C, strain ccr4, hits give low values 0.981 | locus YAL026C, strain drs2, hits give low values 0.969 | locus YAL030W, strain snc1, hits give low values 0.982 | locus YBL061C, strain skt5, hits give low values 0.989 | locus YBR009C, strain hhf1, hits give low values 1 | locus YBR021W, strain FUR4, hits give low values 0.965 | locus YBR023C, strain chs3, hits give low values 0.998 | locus YBR171W, strain sec66, hits give low values 0.994 | locus YBR229C, strain ROT2, hits give low values 1 | locus YBR231C, strain swc5, hits give low values 0.995 | locus YBR279W, strain paf1, hits give low values 0.987 | locus YCL011C, strain gbp2, hits give low values 0.999 | locus YCL016C, strain dcc1, hits give low values 0.997 | locus YCL029C, strain bik1, hits give low values 0.988 | locus YCL061C, strain MRC1, hits give low values 1.01 | locus YCL069W, strain vba3, hits give low values 0.999 | locus YCR088W, strain abp1, hits give low values 1 | locus YDL005C, strain med2, hits give low values 0.987 | locus YDL035C, strain GPR1, hits give low values 0.998 | locus YDL040C, strain nat1, hits give low values 0.998 | locus YDL074C, strain BRE1, hits give low values 0.972 | locus YDL101C, strain DUN1, hits give low values 1 | locus YDL134C, strain PPH21, hits give low values 0.989 | locus YDL185W, strain tfp1, hits give low values 0.997 | locus YDL192W, strain arf1, hits give low values 0.988 | locus YDR001C, strain nth1, hits give low values 1 | locus YDR069C, strain doa4, hits give low values 0.999 | locus YDR101C, strain arx1, hits give low values 0.971 | locus YDR137W, strain rgp1, hits give low values 1 | locus YDR150W, strain NUM1, hits give low values 1 | locus YDR159W, strain sac3, hits give low values 0.998 | locus YDR162C, strain NBP2, hits give low values 1 | locus YDR195W, strain ref2 0.989 | locus YDR297W, strain sur2, hits give low values 0.99 | locus YDR318W, strain mcm21, hits give low values 0.974 | locus YDR334W, strain swr1, hits give low values 0.989 | locus YDR335W, strain msn5, hits give low values 0.987 | locus YDR388W, hits give low values 0.991 | locus YDR392W, strain spt3, hits give low values 0.984 | locus YDR502C, strain sam2, hits give low values 0.957 | locus YEL003W, strain gim4, hits give low values 1.01 | locus YEL037C, strain rad23, hits give low values 0.988 | locus YEL061C, strain CIN8 (second series), hits give low values 1 | locus YER015W, strain faa2, hits give low values 0.996 | locus YER016W, strain bim1, hits give low values 0.995 | locus YER110C, hits give low values 0.976 | locus YER111C, strain swi4, hits give low values 0.996 | locus YER155C, strain BEM2 (second series), hits give low values 1 | locus YER155C, strain BEM2, hits give low values 1 | locus YER167W, strain BCK2, hits give low values 1.01 | locus YFR010W, strain ubp6, hits give low values 1 | locus YGL078C, strain dbp3, hits give low values 0.985 | locus YGL086W, strain mad1, hits give low values 0.977 | locus YGL167C, strain pmr1, hits give low values 1.01 | locus YGL173C, strain kem1, hits give low values 1 | locus YGL227W, strain vid30, hits give low values 1 | locus YGL240W, strain doc1, hits give low values 1 | locus YGL248W, strain PDE1, hits give low values 0.998 | locus YGL253W, strain hxk2, hits give low values 1 | locus YGR135W, strain pre9, hits give low values 0.952 | locus YGR229C, strain SMI1, hits give low values 0.981 | locus YGR252W, strain gcn5, hits give low values 0.845 | locus YHR013C, strain ard1, hits give low values 0.993 | locus YHR027C, strain rpn1, hits give low values 0.997 | locus YHR030C, strain SLT2, hits give low values 1.02 and 0.977 | locus YHR079C, strain IRE1 (second series), hits give low values 0.991 | locus YHR079C, strain IRE1, hits give low values 0.986 | locus YHR094C, strain hxt1, hits give low values 0.989 | locus YHR129C, strain ARP1, hits give low values 1 | locus YHR142W, strain chs7, hits give low values 0.993 | locus YHR200W, strain rpn10, hits give low values 0.982 | locus YIL066C, strain RNR3, hits give low values 1.01 | locus YIL073C, strain SPO22, hits give low values 0.992 | locus YIL125W, strain kgd1, hits give low values 0.992 | locus YIR030C, strain dcg1, hits give low values 0.994 | locus YJL092W, strain hpr5, hits give low values 1 | locus YJL095W, strain BCK1 (second series), hits give low values 0.994 | locus YJL095W, strain BCK1, hits give low values 0.982 and 0.983 | locus YJL115W, strain asf1, hits give low values 0.989 | locus YJL129C, strain trk1, hits give low values 0.985 | locus YJL134W, strain LCB3, hits give low values 0.997 | locus YJL154C, strain vps35, hits give low values 0.999 | locus YJL164C, strain tpk1, hits give low values 0.981 | locus YJL166W, strain qcr8, hits give low values 0.983 | locus YJL168C, strain set2, hits give low values 0.985 | locus YJL187C, strain SWE1 (second series), hits give low values 0.984
